# The full ranking holds about 81,000 sequences; the median of “one-hybrid fitness for binding NBS DNA” is about -0.1, and the highest 2% start at about 0.36. The entries come from a sample that favours the highest values as a whole.
# B1: Caulobacter ParB omega fusion; a variant is named by its letters at X, in order, B8GW30 (parent)
# chain: MESVVVGEPGMSEGRRGLGRGLSALLGEVDAAPAQAPGEQLGGSREAPIEILQRNPDQPRRTFREEDLEDLSNSIREKGVLQPILVRPSPDTAGEYQIVAGERAWRAAQRAGLKTVPIMVRELDDLAVLEIGIIENVQRADLNVLEEALSYKVLMEKFERTQENIAQTIGKSXSHVANXMRLLXLPDEVQSYLVSGELTAXHARAIAAAADPVALAKQIIEGGLSVRETEALARKAPNLSAGKSKGGRPPRVKDTDTQALESDLSSVLGLDVSIDHRGSTGTLTITYATLEQLDDLCNRLTRGI
# Variants of: B1
# Assay: one-hybrid fitness for binding NBS DNA (the Noc-binding site; scaled: cognate 1, non-cognate 0); higher = stronger binding
# Details: with NBS DNA site
# Outline: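 Pre- and post-selection plasmids were Illumina-sequenced, three replicate libraries were pooled, and any variant with under 10 reads was removed. The libraries were Caulobacter ParB with four specificity codons randomised, selected in E. coli USO through a HIS3 reporter whose site is 19 bp from the promoter. Cells grew 48 hours at 37°C on M9 without histidine, with 0.1 mM IPTG and 5 mM 3-AT. Fitness is the log change in variant-to-wild-type read ratio, rescaled against cognate and non-cognate.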
row,Variant,one-hybrid fitness for binding NBS DNA
1,EPSE,≤ 0.2
2,WYYR,≤ 0.2
3,QNWS,≤ 0.2
4,TTNM,≤ 0.2
5,AGGD,≤ 0.2
6,QTAS,0.51
7,QTAN,0.217
8,QTAD,≤ 0.2
9,QTFN,≤ 0.2
10,QTAP,≤ 0.2
11,QTAM,0.233
12,QTFS,0.391
13,QTFK,≤ 0.2
14,QTAH,0.401
15,YQLR,≤ 0.2
16,LRHP,≤ 0.2
17,REPM,≤ 0.2
18,TKNF,≤ 0.2
19,SEEG,≤ 0.2
20,RKVP,≤ 0.2
21,RKKQ,0.242
22,RKVT,0.512
23,RKKG,0.227
24,RPVT,≤ 0.2

row,Variant,one-hybrid fitness for binding NBS DNA
1,RKKT,0.691
2,ILKV,≤ 0.2
3,VPFY,≤ 0.2
4,DRFR,≤ 0.2
5,KPAR,≤ 0.2
6,KCAR,≤ 0.2
7,KRFR,0.469
8,NRFR,≤ 0.2
9,KRAR,0.541
10,STSG,≤ 0.2
11,QKKV,0.406
12,QKVV,≤ 0.2
13,QRVV,0.272
14,QRPV,≤ 0.2
15,QAVV,≤ 0.2
16,QPKV,≤ 0.2
17,QAKV,0.393
18,QRKV,0.588
19,QCKV,0.479
20,QKCV,≤ 0.2
21,QAQV,≤ 0.2
22,QLKV,0.342
23,NHES,≤ 0.2
24,WMIP,≤ 0.2

row,Variant,one-hybrid fitness for binding NBS DNA
1,VPEL,≤ 0.2
2,KIDS,≤ 0.2
3,YGSP,≤ 0.2
4,QHDV,≤ 0.2
5,QTKV,0.599
6,QSVV,≤ 0.2
7,QHVV,≤ 0.2
8,QMVV,≤ 0.2
9,QMKV,0.424
10,QHKV,0.44
11,QTVV,≤ 0.2
12,QSKV,0.398
13,QMNV,≤ 0.2
14,QTIV,≤ 0.2
15,QIKV,0.267
16,TFNG,≤ 0.2
17,WQMG,≤ 0.2
18,FYPI,≤ 0.2
19,VPIG,≤ 0.2
20,DNCR,≤ 0.2
21,MCLS,≤ 0.2
22,LFAP,≤ 0.2
23,LAIW,≤ 0.2
24,QRAA,0.617

row,Variant,one-hybrid fitness for binding NBS DNA
1,QPFA,≤ 0.2
2,QRFA,0.494
3,QSFA,≤ 0.2
4,QHAA,≤ 0.2
5,QMAA,0.339
6,QVCG,≤ 0.2
7,AEFL,≤ 0.2
8,MPNG,≤ 0.2
9,KCST,≤ 0.2
10,KPET,≤ 0.2
11,KRGT,0.537
12,DRST,≤ 0.2
13,KRST,0.573
14,KCGT,≤ 0.2
15,KRHP,≤ 0.2
16,KAET,≤ 0.2
17,KRGH,≤ 0.2
18,KRET,0.501
19,KRHT,0.651
20,KCHT,≤ 0.2
21,LDCV,≤ 0.2
22,DSPG,≤ 0.2
23,EQLY,≤ 0.2
24,TMSQ,≤ 0.2

row,Variant,one-hybrid fitness for binding NBS DNA
1,VICL,≤ 0.2
2,MMNR,≤ 0.2
3,KRCT,0.558
4,NRRT,≤ 0.2
5,KRPT,0.305
6,KCYT,≤ 0.2
7,KRCD,≤ 0.2
8,NRCT,≤ 0.2
9,KCIT,≤ 0.2
10,KCRT,0.315
11,KRIT,0.481
12,DRYT,≤ 0.2
13,KRYT,0.613
14,KRRT,0.674
15,FRGT,≤ 0.2
16,HAIS,≤ 0.2
17,WVIG,≤ 0.2
18,TARF,≤ 0.2
19,LMCG,≤ 0.2
20,PVMR,≤ 0.2
21,SKSN,≤ 0.2
22,CRIR,≤ 0.2
23,HDNF,≤ 0.2
24,TALC,≤ 0.2

row,Variant,one-hybrid fitness for binding NBS DNA
1,MHTW,≤ 0.2
2,KRWT,0.669
3,KPLT,≤ 0.2
4,KRQT,0.513
5,KCQT,≤ 0.2
6,KRQP,≤ 0.2
7,NRWT,≤ 0.2
8,KRLT,0.469
9,KPWT,≤ 0.2
10,KCLT,≤ 0.2
11,ELNV,≤ 0.2
12,NLKK,≤ 0.2
13,FRPG,≤ 0.2
14,HKCG,≤ 0.2
15,PFLC,≤ 0.2
16,RHLR,0.329
17,RHIR,≤ 0.2
18,RHRR,0.656
19,RHHP,≤ 0.2
20,RHHR,0.447
21,RHWR,0.256
22,RHQR,0.448
23,RHPR,≤ 0.2
24,RHHH,≤ 0.2

row,Variant,one-hybrid fitness for binding NBS DNA
1,RHYR,0.387
2,EMNR,≤ 0.2
3,WDGG,≤ 0.2
4,QAEP,≤ 0.2
5,ADMS,≤ 0.2
6,PVLV,≤ 0.2
7,NCEV,≤ 0.2
8,SRIS,≤ 0.2
9,DRYY,≤ 0.2
10,RHSD,≤ 0.2
11,RHGP,≤ 0.2
12,RHGH,≤ 0.2
13,RHSR,0.448
14,RHGR,0.403
15,RHSH,≤ 0.2
16,MNYT,≤ 0.2
17,VDVI,≤ 0.2
18,YLRS,≤ 0.2
19,PAHQ,≤ 0.2
20,SSQC,≤ 0.2
21,FTTS,≤ 0.2
22,SMHC,≤ 0.2
23,QTCS,0.495
24,QTCN,≤ 0.2

row,Variant,one-hybrid fitness for binding NBS DNA
1,QTYS,0.507
2,QSLS,0.263
3,QTIP,≤ 0.2
4,QTPS,0.314
5,QTCP,≤ 0.2
6,QTIS,0.398
7,QPLS,≤ 0.2
8,QTIH,0.221
9,QCLS,0.382
10,CPTM,≤ 0.2
11,DVLM,≤ 0.2
12,WVEG,≤ 0.2
13,TFRM,≤ 0.2
14,MYPF,≤ 0.2
15,EAVR,≤ 0.2
16,PVAE,≤ 0.2
17,NTRS,≤ 0.2
18,QTWP,≤ 0.2
19,QTRS,0.811
20,QTES,0.317
21,QMCP,≤ 0.2
22,QMCD,≤ 0.2
23,QTWN,≤ 0.2
24,QMCS,0.38

row,Variant,one-hybrid fitness for binding NBS DNA
1,QTQN,≤ 0.2
2,QTQP,≤ 0.2
3,QTWS,0.444
4,QTQS,0.504
5,MSSN,≤ 0.2
6,FFKL,≤ 0.2
7,LPTN,≤ 0.2
8,HFHL,≤ 0.2
9,QSEF,≤ 0.2
10,TASS,≤ 0.2
11,DAGG,≤ 0.2
12,DEKT,≤ 0.2
13,QSCS,0.296
14,QTLP,≤ 0.2
15,QCCS,0.393
16,QTLS,0.426
17,QPCS,≤ 0.2
18,QTLD,≤ 0.2
19,ERTA,≤ 0.2
20,TLTL,≤ 0.2
21,EMRG,≤ 0.2
22,RSNS,0.508
23,RMDS,≤ 0.2
24,RCNS,0.557

row,Variant,one-hybrid fitness for binding NBS DNA
1,RLDS,≤ 0.2
2,RSND,≤ 0.2
3,RMNS,0.481
4,RFNS,0.331
5,RSDS,≤ 0.2
6,RMNP,≤ 0.2
7,RPNS,≤ 0.2
8,RLND,≤ 0.2
9,RLNS,0.493
10,PYGH,≤ 0.2
11,TCDT,≤ 0.2
12,SICL,≤ 0.2
13,ITNT,≤ 0.2
14,QLLN,≤ 0.2
15,QLKM,0.318
16,QEKR,0.285
17,QLKR,0.932
18,QCKR,1.08
19,QPKR,0.405
20,QLVR,0.34
21,QGKR,0.358
22,QSKP,0.229
23,QSKR,0.979
24,QDKR,0.32

row,Variant,one-hybrid fitness for binding NBS DNA
1,QPKP,≤ 0.2
2,QSKD,0.203
3,AWRM,≤ 0.2
4,VLCG,≤ 0.2
5,GDPR,≤ 0.2
6,GMNC,≤ 0.2
7,GYHN,≤ 0.2
8,GMFV,≤ 0.2
9,GDMV,≤ 0.2
10,PAFV,≤ 0.2
11,GFQR,≤ 0.2
12,KNLN,≤ 0.2
13,QAKG,0.313
14,QAVR,0.358
15,QIIR,≤ 0.2
16,QIVR,0.271
17,QIKR,0.853
18,QAKR,0.982
19,SPHS,≤ 0.2
20,GILL,≤ 0.2
21,CSWG,≤ 0.2
22,VYLS,≤ 0.2
23,RVRN,≤ 0.2
24,RVCM,≤ 0.2

row,Variant,one-hybrid fitness for binding NBS DNA
1,RVCR,0.436
2,RVCS,0.444
3,RVCD,≤ 0.2
4,RVCT,0.433
5,RVCH,≤ 0.2
6,RVCP,≤ 0.2
7,RVRS,0.577
8,RVCY,≤ 0.2
9,RVYS,0.351
10,RVCN,≤ 0.2
11,TIPT,≤ 0.2
12,LYLM,≤ 0.2
13,HSTN,≤ 0.2
14,QCVS,0.381
15,QSVS,0.228
16,NRKS,≤ 0.2
17,QRKP,0.404
18,DRKS,≤ 0.2
19,QPVS,0.202
20,QRVS,0.561
21,QRKS,0.778
22,ANSS,≤ 0.2
23,LCGR,≤ 0.2
24,TETQ,≤ 0.2

row,Variant,one-hybrid fitness for binding NBS DNA
1,TNPC,≤ 0.2
2,YPLP,≤ 0.2
3,YFGS,≤ 0.2
4,QNIT,≤ 0.2
5,ATQS,≤ 0.2
6,NPLV,≤ 0.2
7,WWKR,0.203
8,QRKD,0.377
9,QRKH,0.766
10,QCKD,0.337
11,QRVD,≤ 0.2
12,QRVP,≤ 0.2
13,QRKN,0.573
14,QPKH,≤ 0.2
15,QRVH,0.387
16,QRPH,≤ 0.2
17,QRVN,0.259
18,EGSD,≤ 0.2

# Reference: a collection of fitness landscapes (doi:10.1016/j.celrep.2020.107928)
